Reference: PubChem BioAssay AID1053124 (Broad Institute, 2014)
Potency and affinity values are given separately. Unmarked numbers belong to inactive results.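 Rule for the calls: active = cell killing whose fitted half-effect concentration is at most twice the top valid dose tested; inconclusive = flat curve with 30 to 70% killing, or a poor fit; inactive = effect in the rising direction, plus the rest.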

Assay: viability loss in A549 lung cells – cell-based, ATP luminescence, cherry-pick, set 2, cytotoxicity control, dose response (AID 1053124);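 note: 0% = neutral control wells and -100% = mitoxantrone 10 µM positive control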
Conditions: ATP luminescence (CellTiter-Glo), 72 h; series mostly up to 26 µM; activity change, negative = cytotoxicity: at the top concentration

| Structure (SMILES) | activity change, negative = cytotoxicity |
| --- | --- |
| COc1ccccc1NS(=O)(=O)c1cc(NC(=O)CCNC(C)=O)ccc1C | 0.216% |
| O=c1c2ccccc2n(CC(O)CN2CCCCC2)c2ccccc12 (stereo not given) | -1.33% |
| CC(=O)OC[C@@H]1CN(Cc2ccccc2)C[C@H](n2cnc3c(N(C)C(C)C)ncnc32)O1 | -4.33% |
| Cc1cccn2c(=O)c3cc(C(=O)NC(C)c4ccccc4)c(=N)n(CCCn4ccnc4)c3nc12 (stereo not given) | -9.79% |
| O=C(Nc1ccc(-c2ccco2)cc1)C1CCCN(Cc2ccco2)C1 (stereo not given) | -10.8% |
| COc1cc(/C=C(\C#N)C(=O)NC(C)C)cc(Cl)c1O | -7.73% |
| CCN(CC)Cc1c(O)c(Cl)cc2c(C)cc(=O)oc12 | -1.59% |
| COc1ccc(C(=O)c2sc3nc(-c4ccc(OC)cc4)ccc3c2N)cc1 | -7.45% |
| CCC(Sc1nc(N)c(NC(=O)c2ccc(OC)cc2)c(=O)[nH]1)C(=O)O (stereo not given) | -2.92% |
| COc1cccc(N2CCN(C(=O)C3CCCN(S(=O)(=O)c4cnc[nH]4)C3)CC2)c1 (stereo not given) | -0.022% |
| CCc1cccc(C)c1NC(=S)NCc1ccc2c(c1)cc(C)n2C | 2.91% |
| CN1CCN(c2nc3ccccn3c(=O)c2/C=C(\C#N)S(=O)(=O)c2ccccc2)CC1 | 2.15% |
| Cc1cccn2c(=O)c3cc(C#N)c(=NC(=O)c4cccs4)n(CC(C)C)c3nc12 | -0.676% |
| N#Cc1c2ccc(OCC(N)=O)cc2n2ccccc12 | -14.9% |
| O=C(Cn1ccc([N+](=O)[O-])n1)N1CCCCCC1 | -10.4% |
| N#CC1=C(N)OC2=C(C(=O)CCC2)C1c1cc2c(cc1Br)OCO2 (stereo not given) | 2.47% |
| Nc1ccc2nc(-c3ccccc3)cnc2c1 | -14.6% |
| CC1(C)CC(=O)C2=C(C1)OC(N)=C(C#N)[C@@H]2c1ccccc1[N+](=O)[O-] | -2.34% |
| Cc1cc(-n2c(=O)c(C#N)cc3c(=O)n4cccc(C)c4nc32)no1 | -6.24% |
| CC(=O)NNc1cc(N2CCOCC2)nc(N2CCOCC2)n1 | -2.48% |

| Structure (SMILES) | activity change, negative = cytotoxicity |
| --- | --- |
| Cc1c(C(=O)NCc2cccc(C(F)(F)F)c2)sc(=O)n1Cc1ccc(C(=O)N(C)C)cc1 | 3.24% |
| CC(=O)Oc1ccc(C(=O)Nc2cc(C)on2)cc1 | 1.55% |
| CCOc1ccc2nc(NCCCNC(=O)c3cc(OC)c(OC)c(OC)c3)c(C#N)cc2c1 | -8.1% |
| CCCCN1C=C(C(=O)OC)C(c2ccccc2Cl)C(C(=O)OC)=C1 | -12.4% |
| Cc1c(Nc2c3ccccc3nc3ccccc23)c(=O)n(-c2ccccc2)n1C | 5.87% |
| Cc1ccc2[nH]c3ccccc3c(=O)c2c1 | -6.97% |
| Cc1ccc(-n2c(C)cc(/C=N/NC(=O)Cn3c4ccccc4c(=O)c4ccccc43)c2C)cc1 | -3.65% |
| CC(C)CCN(CCC(C)C)CC(O)Cn1c2ccccc2c(=O)c2ccccc21 (stereo not given) | 14% |
| CCOC(=O)c1c2ccc(OCC(=O)NN)cc2n2ccccc12 | -10.5% |
| CCOC(=O)C(NC(=O)c1ccccc1)(OCC1(CC)COC1)C(F)(F)F (stereo not given) | -3.35% |
| CCOc1ccc(S(=O)(=O)Nc2ccc(C(=O)N(CC)CC(=O)NCc3cccs3)cc2)cc1 | 5.76% |
| COc1ccc(C2CC(c3cccs3)=NN2c2nc(C)c(C(C)=O)s2)cc1OC (stereo not given) | -26.6% |
| CC(C)CCN1C(=O)c2cccc3c(N)ccc(c23)C1=O | 5.3% |
| CCc1nc(SCC(=O)c2ccccc2)c2ccccc2n1 | 0.308% |
| O=C(NNc1cc(N2CCCC2)nc(N2CCCC2)n1)c1ccc([N+](=O)[O-])cc1 | -12.8% |
| COc1ccc(C2C(C#N)=C(N)Oc3cc(O)ccc32)cc1Cl (stereo not given) | -5.72% |
| COc1ccc(CCNC(=O)CSc2cn(Cc3cccc(C)c3)c3ccccc23)cc1OC | -20.8% |
| Cc1ccc(OCC(=O)NNc2c3ccccc3nc3ccccc23)cc1 | 4.66% [at 12 µM] |
| C/C(=N\NC(=O)CC#N)c1cc2ccc(O)cc2oc1=O | 2.81% |
| CN1CCc2c(sc(NC(=O)C3CCCCC3)c2C(N)=O)C1 | 1.99% |
